Source: PubChem (National Center for Advancing Translational Sciences (NCATS))
An excerpt weighted towards active compounds, which were near 18% of everything screened.
TDP1 cell CPT – qHTS for Inhibitors of human tyrosyl-DNA phosphodiesterase 1 (TDP1): qHTS in cells in presence of CPT; AID 686979, 2013; actives 12% (n = 420,000); Potency, µM (series often up to 46.2 µM), for the others: at the highest dose activity change, negative = growth inhibition, most hits filed as inhibitors; chicken DT40 Tdp1-/-;hTDP1 cells + 20 nM CPT, ATP luminescence, 48 h; note: nearly all actives have a fitted effect of over 55% in size
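Chicken DT40 Tdp1-/- cells complemented with human TDP1, 400 cells/well, exposed to compounds plus 20 nM camptothecin for at least 48 h at 37 C; viability read as ATP content by CellTiter-Glo luminescence.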
VDR inhibitor – Inhibitors of the vitamin D receptor (VDR): qHTS. Vitamin D3 receptor (Homo sapiens), P11473. VDR-SRC2-3 peptide fluorescence polarization, 2 h. Potency, µM, without a hit: max response, negative = inhibition, actives largely listed as inhibitors. actives 0.93% (n = 400,000)
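The screen uses fluorescence polarization to detect compounds that interfere with recruitment of the SRC2-3 coactivator peptide to VDR; plates are read after 2 h at room temperature.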
KAT2A inh – qHTS Assay for Inhibitors of GCN5L2; Histone acetyltransferase KAT2A (Homo sapiens), Q92830; GCN5L2 HAT assay, ThioGlo1 CoA-SH fluorescence; Potency, µM (doses to about 58.9 µM), without a hit: at the highest dose activity change, negative = inhibition, actives largely listed as inhibitors; actives 0.21% (n = 390,000); AID 504327, 2011
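Preincubate 20nM GCN5L2 with compound 15 min, RT → add 50uM ThioGlo1 + 75uM H3(1-25) + 70uM acetyl-CoA → read fluorescence 0 and 20 min. Primary qHTS; fluorescent artifacts likely.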
PLK1 PBD inh – qHTS for Inhibitors of PLK1-PDB (polo-like kinase 1 - polo-box domain): Primary Screen; Plk1 PBD binding of FITC phosphopeptide, fluorescence polarization; Serine/threonine-protein kinase PLK1 (Homo sapiens), P53350; actives 2.8% (n = 360,000); AID 720504, 2013; Potency, µM, without a hit: max response, negative = inhibition, actives largely listed as inhibitors; note: series mostly up to about 57 µM; nearly all actives have a fitted effect of over 65% in size
Target sequence (P53350 whole entry, looked up, the tested form may be a part): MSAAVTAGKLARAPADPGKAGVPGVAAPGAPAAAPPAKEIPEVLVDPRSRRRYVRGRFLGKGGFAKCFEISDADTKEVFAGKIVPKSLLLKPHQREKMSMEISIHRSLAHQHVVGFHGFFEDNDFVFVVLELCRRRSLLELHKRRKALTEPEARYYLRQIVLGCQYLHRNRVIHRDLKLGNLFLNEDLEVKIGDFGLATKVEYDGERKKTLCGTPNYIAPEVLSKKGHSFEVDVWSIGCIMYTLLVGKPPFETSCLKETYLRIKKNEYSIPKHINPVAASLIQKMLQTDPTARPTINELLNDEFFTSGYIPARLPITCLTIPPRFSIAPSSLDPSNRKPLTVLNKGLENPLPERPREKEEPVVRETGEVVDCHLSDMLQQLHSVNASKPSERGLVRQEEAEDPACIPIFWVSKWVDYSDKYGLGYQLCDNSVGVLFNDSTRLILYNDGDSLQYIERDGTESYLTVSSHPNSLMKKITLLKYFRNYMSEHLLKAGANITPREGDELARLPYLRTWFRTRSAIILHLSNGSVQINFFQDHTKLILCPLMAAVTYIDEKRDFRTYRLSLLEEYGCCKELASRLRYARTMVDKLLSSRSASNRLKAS
TDP1 cell noCPT – qHTS for Inhibitors of human tyrosyl-DNA phosphodiesterase 1 (TDP1): qHTS in cells in absence of CPT; DT40 Tdp1-/- hTDP1 cells, no CPT, ATP luminescence, 48 h; Potency, µM (top dose mostly 46.2 µM), for the others: top-dose activity change, negative = growth inhibition, most hits filed as inhibitors; actives 15% (n = 420,000); note: nearly all actives have a fitted effect of over 55% in size
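A cellular qHTS used chicken DT40 cells lacking endogenous Tdp1 but carrying stably transfected human TDP1. Compounds were applied without camptothecin, and cell growth kinetics were judged by ATP-dependent luminescence after ≥48 hr.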
TDP1 inh – qHTS Assay for Inhibitors of Tyrosyl-DNA Phosphodiesterase (TDP1). Tyrosyl-DNA phosphodiesterase 1 (Homo sapiens), Q9NUW8. actives 0.28% (n = 350,000). recombinant TDP1, AlphaScreen DNA substrate cleavage. Potency, µM (top dose mostly 130 µM), without a hit: at the top dose activity change, negative = inhibition, hits mostly inhibitors. AID 485290, 2010; note: nearly all actives have a fitted effect of over 40% in size
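Here, a 5' biotin and 3' phosphotyrosine-FITC DNA oligonucleotide reports Tdp1 activity: intact substrate bridges AlphaScreen beads, while cleavage leaves a 3' phosphate and drops signal. All incubations at room temperature.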
Starred values were filed as active, the others as inactive; [ ] = dose if it differs, or a comment. Calls come from the whole dose curve; as a rule, active = well fitted curve in the direction sought with a large enough effect; inconclusive = small, poorly fitted or top-dose-only effect, or another doubt; inactive = no such curve, though single readings can be large; an effect the other way counts as inactive or inconclusive. % is set by controls: 0 for no effect and ±100 for the full control effect; potency is the fitted concentration of half-maximal effect.

Screening Cc1cc(C(=O)CN2C(=O)C(=O)N(Cc3ccccc3)C2=O)c(C)n1Cc1ccccc1 returned TDP1 cell CPT inconclusive, VDR inhibitor -16%, KAT2A inh -4%, PLK1 PBD inh 4%, TDP1 cell noCPT inconclusive and TDP1 inh 3%.
For O=C(CN1C(=O)S/C(=C\c2ccc(O)c([N+](=O)[O-])c2)C1=O)Nc1ccc(N2CCOCC2)cc1 the results were TDP1 cell CPT 12%, VDR inhibitor -10%, KAT2A inh -4%, PLK1 PBD inh inconclusive, TDP1 cell noCPT -29% and TDP1 inh 45µM*.
For O=C(NCCCCc1ccccc1)NC[C@@H]1CC[C@@H](Cc2ccc(-c3ccccc3)cc2)O1 the results were TDP1 cell CPT 16µM*, VDR inhibitor -12%, KAT2A inh -10%, PLK1 PBD inh -6%, TDP1 cell noCPT 15µM* and TDP1 inh -1%[56.1 µM].
For COCCN(C(=S)Nc1ccc(C)cc1)C(C)c1cccnc1 (configuration not stated) the results were TDP1 cell CPT 3%, VDR inhibitor -10%, KAT2A inh 1%, PLK1 PBD inh -3%, TDP1 cell noCPT -1% and TDP1 inh 7%.
`CCC(C)CCN1C(N(C)C)=NC[C@@H]1Cc1ccccc1` (some centres not stated) gave TDP1 cell CPT 12µM*, VDR inhibitor -15%, KAT2A inh -7%, PLK1 PBD inh -23%, TDP1 cell noCPT inconclusive and TDP1 inh -1%.
CC[C@H](C)[C@@H](NC(=O)O[C@@H]1Cc2cc(Br)ccc2O[C@H]1c1cccc(OC)c1)C(=O)OC was read as VDR inhibitor -5% and TDP1 inh 6%.
Screening CCCCOCCCNC(=O)C[C@@H]1C[C@@]2(C(=O)OC)CC(C)(C)CC=C2N(Cc2ccc3c(c2)OCO3)C1=O returned TDP1 cell CPT inconclusive, PLK1 PBD inh 9% and TDP1 cell noCPT 21µM*.
`O=c1c2c3c(sc2n(CCN2CCCC2)c(=O)n1Cc1ccco1)CCCCC3` gave TDP1 cell CPT 8.2µM*, VDR inhibitor -15%, KAT2A inh 2%, PLK1 PBD inh -3%, TDP1 cell noCPT 12µM* and TDP1 inh 12%.
For CC(/C=N/NC(=O)CSc1nc(C)cc(C)n1)=C\c1ccccc1 the results were TDP1 cell CPT inconclusive, VDR inhibitor 1%, KAT2A inh 0%, PLK1 PBD inh 2%, TDP1 cell noCPT inconclusive and TDP1 inh 3%.
COc1cccc(/C=N/NC(=O)CSCC(=O)Nc2ccccc2)c1O was read as TDP1 cell CPT 4.5µM*, VDR inhibitor 12%, KAT2A inh -1%, PLK1 PBD inh -5%, TDP1 cell noCPT 3.2µM* and TDP1 inh 3%.
For CC(=O)Nc1cccc(NC(=O)Cc2csc(COc3cccc(C)c3)n2)c1 the results were TDP1 cell CPT 15µM*, VDR inhibitor 3%, KAT2A inh -6%, TDP1 cell noCPT 21µM* and TDP1 inh -1%.
CCN(CC)C(=O)Cn1c(SCC(=O)Nc2ccc(C)c(C)c2)nc2ccccc21 was read as TDP1 cell CPT inconclusive, VDR inhibitor -1%, KAT2A inh -2%, TDP1 cell noCPT inconclusive and TDP1 inh 9%.
Screening CCOC(=O)[C@H]1[C@H]2COc3cc(OC)ccc3[C@@H]2N2C(=O)N(c3ccc(Cl)cc3)C(=O)[C@@]12C returned TDP1 cell CPT 18µM*, VDR inhibitor -12%, KAT2A inh -5%, PLK1 PBD inh -8% and TDP1 cell noCPT inconclusive.
`Cc1ccc(OCc2nnc(SCC(=O)c3ccccc3)n2-c2ccccc2)cc1` gave TDP1 cell CPT inconclusive, VDR inhibitor -4%, KAT2A inh -4%, PLK1 PBD inh -5%, TDP1 cell noCPT inconclusive and TDP1 inh 0%[56.1 µM].
For COc1ccc(Cl)cc1S(=O)(=O)NC(C)C(=O)NCc1ccncc1 (configuration not stated) the results were TDP1 cell CPT 9%, VDR inhibitor -11%, KAT2A inh 1%, PLK1 PBD inh -14%, TDP1 cell noCPT 2% and TDP1 inh 4%[0.0935 µM].
`c1ccc(-c2ccccc2OCCCCN2CCCCCC2)cc1` gave TDP1 cell CPT 18µM*, VDR inhibitor -17%, KAT2A inh -2%, PLK1 PBD inh -2%, TDP1 cell noCPT inconclusive and TDP1 inh -11%.
CCOc1cc(/C=N/O)ccc1OCc1ccc(C)cc1 was read as TDP1 cell CPT inconclusive, VDR inhibitor -9%, KAT2A inh -8%, PLK1 PBD inh -14%, TDP1 cell noCPT 23µM* and TDP1 inh 0%.
`O=C1C(C=Nc2ccccc2O)=C(O)c2ccccc21` gave TDP1 cell CPT 3.3µM*, VDR inhibitor 22%, KAT2A inh -6%, PLK1 PBD inh -4%, TDP1 cell noCPT 1.3µM* and TDP1 inh 1%.
O=C(Nc1ccc(Nc2ccccc2)cc1)c1ccc(Cl)cc1[N+](=O)[O-] was read as TDP1 cell CPT 5.8µM*, VDR inhibitor -11%, PLK1 PBD inh 2% and TDP1 cell noCPT 16µM*.
Screening CCCC[C@@H]1Cc2[nH][nH]c(=O)c2[C@H](c2ccc3ccccc3c2)O1 returned TDP1 cell CPT -1%, PLK1 PBD inh -16% and TDP1 cell noCPT 18µM*.
`CN(CC(=O)NCCC1=CCCCC1)S(=O)(=O)c1ccc2c(c1)c(=O)n(C)c(=O)n2C` gave TDP1 cell CPT 8.2µM*, VDR inhibitor -14%, KAT2A inh -5%, PLK1 PBD inh -3%, TDP1 cell noCPT inconclusive and TDP1 inh -3%.
C=CC[C@@H](CC(=O)N(CCO)Cc1ccccc1)C(=O)N[C@H](C)COC(=O)[C@@H](CC=C)Cc1ccc(F)cc1 was read as TDP1 cell CPT inconclusive, VDR inhibitor -15%, KAT2A inh -2%, PLK1 PBD inh 4%, TDP1 cell noCPT inconclusive and TDP1 inh 0%.
c1ccc(CNc2ncnc3ccc(-c4cccnc4)cc23)cc1 was read as TDP1 cell CPT 15µM*, VDR inhibitor 28µM*, KAT2A inh inconclusive and TDP1 cell noCPT 16µM*.
